PPARg SRC-1 ag: PPARgamma-driven SRC-1 recruitment agonism; P37231; PPARgamma-SRC-1 coactivator recruitment biochemical assay; activation, % at 8 µM; 0.41% of 200,000 active; AID 631; in the data active means activation above about 19%;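 further: 0% = DMSO and 100% = reference agonist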
SRC1 TRFRET art: counter-screen for PPARgamma SRC-1 recruitment agonists: TR-FRET artefact. TR-FRET ratio at 8 µM. AID 1051. 0.34% of 99,000 active. TR-FRET detection artefact counter-screen, emission ratio; stronger effect = higher value; in the data active means TR-FRET ratio above about 2300
SRC3 TRFRET art: counter-screen for PPARgamma SRC-3 recruitment agonists: TR-FRET artefact. PPARgamma/SRC-3 format; stronger effect = higher value. TR-FRET ratio at 8 µM. 0.39% of 99,000 active; in the data active means TR-FRET ratio above about 2000
PPARg SRC-3 ag: PPARgamma-driven SRC-3 recruitment agonism; biochemical PPARgamma/SRC-3 coactivator recruitment assay; P37231; activation, % at 8 µM; 0.26% of 200,000 active; AID 731; in the data active means activation above about 23%;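 further: 0% = DMSO and 100% = reference agonist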
PPARg SRC-2 ag: agonists of SRC-2 recruitment by human PPARgamma; activation, % at 8 µM; 0.34% of 200,000 active; PPARgamma LBD-SRC-2 recruitment, biochemical;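 further: 0% = vehicle and 100% = reference agonist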
TR-FRET SRC-2 ct: flags TR-FRET format artefacts in PPARgamma SRC-2 recruitment agonist screen | TR-FRET artefact counter-screen; stronger effect = higher value | TR-FRET ratio at 8 µM | 0.4% of 200,000 active | AID 1049; in the data active means TR-FRET ratio above about 2000
PPARg SRC2 conf: confirmation of agonists of SRC-2 recruitment by human PPARgamma | 52% of 790 active | AID 1297 | activation, % at 8 µM | biochemical SRC-2 recruitment by PPARgamma | shares compounds with PPARg SRC-3 ag;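 further: 0% = vehicle alone and 100% = reference agonist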
PPARg SRC1 ag: human PPARgamma SRC-1 recruitment agonism, confirmation; activation, % at 8 µM; PPARgamma–SRC-1 coactivator recruitment biochemical assay; 43% of 790 active; shares compounds with PPARg SRC-3 ag; AID 1300; in the data active means activation above about 20%;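 further: 0% = vehicle wells and 100% = reference agonist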
PPARg SRC3 ag: confirmation of agonists of SRC-3 recruitment by human PPARgamma; shares compounds with PPARg SRC-3 ag; biochemical PPARgamma-SRC-3 coactivator recruitment, agonist mode; activation, % at 8 µM; 29% of 790 active; in the data active means activation above about 24%;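 further: 0% = vehicle wells and 100% = reference agonist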
Target sequence (P37231 whole entry, looked up): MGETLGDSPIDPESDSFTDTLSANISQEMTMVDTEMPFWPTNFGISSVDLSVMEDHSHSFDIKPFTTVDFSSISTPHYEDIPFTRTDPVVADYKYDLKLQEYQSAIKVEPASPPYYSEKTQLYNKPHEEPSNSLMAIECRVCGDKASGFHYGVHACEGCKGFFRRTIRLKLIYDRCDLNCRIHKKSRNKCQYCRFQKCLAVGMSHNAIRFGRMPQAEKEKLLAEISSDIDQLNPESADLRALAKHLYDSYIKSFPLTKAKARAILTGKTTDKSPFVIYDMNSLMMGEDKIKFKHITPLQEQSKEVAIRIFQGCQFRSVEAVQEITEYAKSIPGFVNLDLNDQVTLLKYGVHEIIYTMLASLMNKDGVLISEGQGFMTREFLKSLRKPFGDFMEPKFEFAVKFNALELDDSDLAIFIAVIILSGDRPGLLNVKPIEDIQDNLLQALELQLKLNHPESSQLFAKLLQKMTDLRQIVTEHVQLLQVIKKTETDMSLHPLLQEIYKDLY
Target sequence (Q9Y6Q9 whole entry, looked up): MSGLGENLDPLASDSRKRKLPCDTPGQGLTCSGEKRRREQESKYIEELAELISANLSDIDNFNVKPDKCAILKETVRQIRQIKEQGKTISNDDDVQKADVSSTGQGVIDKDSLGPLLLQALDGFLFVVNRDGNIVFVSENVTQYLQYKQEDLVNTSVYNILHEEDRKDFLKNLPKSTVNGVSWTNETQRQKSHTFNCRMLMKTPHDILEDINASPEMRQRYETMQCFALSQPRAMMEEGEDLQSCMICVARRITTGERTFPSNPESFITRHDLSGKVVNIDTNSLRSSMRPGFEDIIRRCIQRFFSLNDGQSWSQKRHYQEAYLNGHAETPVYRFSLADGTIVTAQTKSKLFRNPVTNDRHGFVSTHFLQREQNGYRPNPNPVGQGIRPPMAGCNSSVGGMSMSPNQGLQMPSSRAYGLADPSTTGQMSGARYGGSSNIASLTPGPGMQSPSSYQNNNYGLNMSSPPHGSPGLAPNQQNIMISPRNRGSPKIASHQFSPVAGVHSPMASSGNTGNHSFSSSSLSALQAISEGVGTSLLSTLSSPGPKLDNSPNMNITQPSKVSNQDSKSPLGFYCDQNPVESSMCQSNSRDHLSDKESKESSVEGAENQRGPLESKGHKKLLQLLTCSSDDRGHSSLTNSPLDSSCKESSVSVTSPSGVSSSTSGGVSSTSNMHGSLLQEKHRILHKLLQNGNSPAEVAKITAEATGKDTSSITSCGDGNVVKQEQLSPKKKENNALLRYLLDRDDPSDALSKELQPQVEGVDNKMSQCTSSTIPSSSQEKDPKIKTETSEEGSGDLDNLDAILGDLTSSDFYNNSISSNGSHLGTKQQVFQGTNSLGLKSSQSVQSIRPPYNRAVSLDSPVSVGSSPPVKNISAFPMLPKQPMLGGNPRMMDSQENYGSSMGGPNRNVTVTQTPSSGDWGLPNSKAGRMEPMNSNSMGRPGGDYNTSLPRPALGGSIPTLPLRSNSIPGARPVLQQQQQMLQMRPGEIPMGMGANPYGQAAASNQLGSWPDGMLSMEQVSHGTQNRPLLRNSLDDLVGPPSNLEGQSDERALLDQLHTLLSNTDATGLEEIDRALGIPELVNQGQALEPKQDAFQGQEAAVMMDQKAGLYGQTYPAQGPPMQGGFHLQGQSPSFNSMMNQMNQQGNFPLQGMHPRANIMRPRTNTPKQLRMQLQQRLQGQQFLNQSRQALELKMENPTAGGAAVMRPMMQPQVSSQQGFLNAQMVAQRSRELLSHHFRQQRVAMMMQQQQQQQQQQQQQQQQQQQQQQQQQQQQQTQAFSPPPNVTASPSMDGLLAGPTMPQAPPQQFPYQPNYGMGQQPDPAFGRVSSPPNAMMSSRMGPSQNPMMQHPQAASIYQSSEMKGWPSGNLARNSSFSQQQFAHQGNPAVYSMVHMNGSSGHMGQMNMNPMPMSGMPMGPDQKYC
* hit, by the source's call; . = no result given. In the library only some 0.9% were active in any assay of this set; here they are far more common. Unless noted, no stated cut-off is given here; in the data, active means activation above about 22%; inactive means the rest.

SMILES	PPARg SRC-1 ag	SRC1 TRFRET art	SRC3 TRFRET art	PPARg SRC-3 ag	PPARg SRC-2 ag	TR-FRET SRC-2 ct	PPARg SRC2 conf	PPARg SRC1 ag	PPARg SRC3 ag
CC(=O)OCC1OC(Nc2cccc(C)c2)C(OC(C)=O)C(OC(C)=O)C1OC(C)=O (configuration not stated)	-2	1608	1458	6	-1	1509	.	.	.
CC1(C)OC(=O)C(=NNc2ccc(Cl)cc2)C(=O)O1	0	.	.	0	8	1572	.	.	.
Cc1ccsc1/C=C1/NC(=O)N(Cc2ccc(F)cc2)C1=O	-7	1906	1624	-3	-3	1602	.	.	.
CCCCSc1cnn(-c2ccccc2)c(=O)c1SCCCC	24*	.	.	45*	28*	1992*	40*	24*	26*
Cn1c(SCC(=O)c2ccc3c(c2)Cc2ccccc2-3)nnc1-c1cccc(N)c1	-1	1664	1597	4	-7	1592	.	.	.
CC(=O)OCC(=O)Nc1cc(S(=O)(=O)N2CCCCCC2)ccc1Cl	-3	1694	1482	-2	3	1518	.	.	.
COC(=O)c1cc2c(C)c(C)c3ccccn3c-2c1C(=O)OC	18	.	.	35*	32*	2102*	7	7	4
CCCn1c(NC(=O)c2ccc(F)cc2)nc2ccccc21	-1	1892	1516	3	2	1479	.	.	.
CCOC(=O)C1=NNC2(c3ccc(C)cc3)C(=O)N(c3ccc(Cl)cc3)C(=O)C12 (configuration not stated)	4	1825	1631	3	1	1469	.	.	.
Cc1ccc(-c2nc3sc4c(N)ncnc4c3c3c2CCCC3)cc1	0	.	.	10	13	1565	.	.	.
C=CC[N+](C)(C)CCCNC(=O)/C=N/O	7	1937	1843	2	8	1663	.	.	.
Cc1nn(C)c(-c2n[nH]c(=S)n2-c2ccccc2)c1Cl	24*	2273	2211*	21	14	2081*	22	16	18
COCCCn1c(=S)[nH]c2c(sc3ccccc32)c1=O	11	2173	1986	9	10	1903	.	.	.
CCCC(=O)C1=C(O)C(C(=O)OC)C(C)(C)CC1=Nc1ccc(N)cc1 (configuration not stated)	5	.	.	1	2	1498	.	.	.
O=[N+]([O-])c1ccc(COc2cccc(CNc3ccc(F)cc3)c2)cc1	-2	1914	1639	-4	-3	1394	.	.	.
Cc1ccc(NC(=O)N2CCC(=O)N2)cc1	8	.	.	-1	7	1778	.	.	.
Nc1ccccc1-c1nnc(-c2ccccc2N)n1N	12	1733	1717	5	2	1379	.	.	.
N#Cc1c(-c2ccccc2)cc(C2CC2)nc1SCC(=O)c1cccs1	24*	.	.	12	7	2112*	53*	43*	26*
COC(=O)NCC(c1ccco1)N1CCN(c2ccccc2)CC1 (configuration not stated)	5	1613	1472	2	-3	1630	.	.	.
CC(C)OC(=O)CNc1n[nH]c(=S)[nH]c1=O	113*	5153*	4653*	74*	129*	4518*	106*	78*	71*
C=CCn1c(=S)[nH]c2scc(-c3ccc(C)o3)c2c1=O	25*	2448*	2146*	24*	15	2125*	21	15	16
CSc1nnc(-c2ccccc2SC)o1	22*	2301	2050	14	20	1917	19	12	8
Cc1ccc(C(=O)C(OC(=O)CNS(=O)(=O)c2ccccc2)c2ccccc2)cc1 (configuration not stated)	6	.	.	0	-6	1314	.	.	.
COc1ccc(-c2c3c(nc4sc(C(=O)Nc5ccccc5)c(N)c24)CCC3)cc1	14	.	.	27*	26*	1922	33*	20*	21
COc1cc(C(=O)Nc2nnc(-c3sccc3C)s2)cc(OC)c1OC	29*	.	.	15	24*	1729	55*	43*	37*
SMILES	PPARg SRC-1 ag	SRC1 TRFRET art	SRC3 TRFRET art	PPARg SRC-3 ag	PPARg SRC-2 ag	TR-FRET SRC-2 ct	PPARg SRC2 conf	PPARg SRC1 ag	PPARg SRC3 ag
CCCN(C(=O)c1cccs1)c1nnc(-c2ccncc2)s1	4	.	.	-1	4	1519	.	.	.
CCN1CCN(CC(=O)Nc2cc3c(cc2C(C)=O)OCO3)CC1	11	1831	1726	3	12	1682	.	.	.
CCOC(=O)CSc1nnc(NCC(=O)OC(C)C)c(=O)[nH]1	7	.	.	7	7	1728	.	.	.
O=C(NCc1ccc2c(c1)OCO2)c1cccnc1Cl	0	1798	1610	7	-4	1684	.	.	.
Cn1c(=O)cc(SCC(=O)NCC2CCCO2)c2ccc(Cl)cc21 (configuration not stated)	63*	.	.	112*	90*	2967*	43*	28*	29*
CC(C)OC(=O)C(C)Nc1n[nH]c(=S)[nH]c1=O (configuration not stated)	71*	3785*	3327*	45*	66*	3006*	98*	74*	64*
Cc1cccc(-n2c(=S)[nH]c3sc4c(c3c2=O)CCc2ccccc2-4)c1	26*	2821*	2699*	21	36*	2315*	34*	22*	24*
Cc1cc(C)c(NC(=O)CSc2nc3ccc(NC(=O)CSc4nnnn4Cc4ccccc4)cc3s2)c(C)c1	10	.	.	15	24*	1906	9	10	8
CNC(=S)N1N=C(c2ccc(Br)cc2)CC1c1ccc(Br)cc1 (configuration not stated)	30*	.	.	51*	28*	3230*	47*	37*	28*
CC(C)Nc1nc(Oc2ccc(Cl)cc2)cc(C(F)(F)F)n1	11	.	.	6	23*	1676	0	3	0
C=CCN1C(=O)/C(=C/C=C2/N(CC)c3ccc(S(=O)(=O)N(C)C)cc3N2CC)SC1=S	7	1625	1452	0	-2	1283	.	.	.
CCn1c(=S)[nH]c2scc(-c3cccs3)c2c1=O	52*	3314*	2804*	39*	49*	2915*	60*	44*	39*
Cc1ccc(C)c(N2CCN(C(=O)c3ccc(Cn4c(=S)[nH]c5ccc(N6CCOCC6)cc5c4=O)cc3)CC2)c1	26*	4039*	3971*	28*	17	3479*	7	3	6

Screening results (PubChem BioAssay)
